Experiment [1] has as its target T1, Serine/threonine-protein kinase D2 (Homo sapiens) (UniProt Q9BZL6).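 Note: mean value of PRKD2 inhibition, from the GSK PKIS screening panel.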
T1 sequence (whole entry): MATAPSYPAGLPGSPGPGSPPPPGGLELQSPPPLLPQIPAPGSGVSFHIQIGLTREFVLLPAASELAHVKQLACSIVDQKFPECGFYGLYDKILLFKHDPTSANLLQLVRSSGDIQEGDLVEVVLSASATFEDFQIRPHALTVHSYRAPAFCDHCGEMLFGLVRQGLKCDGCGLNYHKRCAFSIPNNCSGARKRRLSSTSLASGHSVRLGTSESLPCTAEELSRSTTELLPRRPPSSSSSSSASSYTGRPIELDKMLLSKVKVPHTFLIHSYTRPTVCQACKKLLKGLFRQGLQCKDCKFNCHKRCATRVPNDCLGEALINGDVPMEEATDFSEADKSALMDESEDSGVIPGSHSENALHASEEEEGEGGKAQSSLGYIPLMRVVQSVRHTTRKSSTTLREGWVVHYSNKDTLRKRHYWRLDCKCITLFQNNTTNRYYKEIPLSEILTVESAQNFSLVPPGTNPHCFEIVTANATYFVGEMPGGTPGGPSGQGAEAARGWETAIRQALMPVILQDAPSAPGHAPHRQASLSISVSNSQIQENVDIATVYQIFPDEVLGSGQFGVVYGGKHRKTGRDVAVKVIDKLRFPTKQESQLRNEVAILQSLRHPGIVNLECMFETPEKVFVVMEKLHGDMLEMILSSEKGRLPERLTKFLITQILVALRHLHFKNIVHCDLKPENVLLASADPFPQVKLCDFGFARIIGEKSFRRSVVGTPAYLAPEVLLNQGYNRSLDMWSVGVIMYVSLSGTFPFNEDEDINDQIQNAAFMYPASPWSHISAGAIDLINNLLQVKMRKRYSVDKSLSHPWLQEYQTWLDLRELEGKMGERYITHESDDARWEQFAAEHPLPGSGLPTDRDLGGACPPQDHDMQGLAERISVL
To be noted: at 1 µM.

Experiment [2] deals with T2, Serine/threonine-protein kinase D3 (Homo sapiens) (UniProt O94806).
T2 sequence (whole entry): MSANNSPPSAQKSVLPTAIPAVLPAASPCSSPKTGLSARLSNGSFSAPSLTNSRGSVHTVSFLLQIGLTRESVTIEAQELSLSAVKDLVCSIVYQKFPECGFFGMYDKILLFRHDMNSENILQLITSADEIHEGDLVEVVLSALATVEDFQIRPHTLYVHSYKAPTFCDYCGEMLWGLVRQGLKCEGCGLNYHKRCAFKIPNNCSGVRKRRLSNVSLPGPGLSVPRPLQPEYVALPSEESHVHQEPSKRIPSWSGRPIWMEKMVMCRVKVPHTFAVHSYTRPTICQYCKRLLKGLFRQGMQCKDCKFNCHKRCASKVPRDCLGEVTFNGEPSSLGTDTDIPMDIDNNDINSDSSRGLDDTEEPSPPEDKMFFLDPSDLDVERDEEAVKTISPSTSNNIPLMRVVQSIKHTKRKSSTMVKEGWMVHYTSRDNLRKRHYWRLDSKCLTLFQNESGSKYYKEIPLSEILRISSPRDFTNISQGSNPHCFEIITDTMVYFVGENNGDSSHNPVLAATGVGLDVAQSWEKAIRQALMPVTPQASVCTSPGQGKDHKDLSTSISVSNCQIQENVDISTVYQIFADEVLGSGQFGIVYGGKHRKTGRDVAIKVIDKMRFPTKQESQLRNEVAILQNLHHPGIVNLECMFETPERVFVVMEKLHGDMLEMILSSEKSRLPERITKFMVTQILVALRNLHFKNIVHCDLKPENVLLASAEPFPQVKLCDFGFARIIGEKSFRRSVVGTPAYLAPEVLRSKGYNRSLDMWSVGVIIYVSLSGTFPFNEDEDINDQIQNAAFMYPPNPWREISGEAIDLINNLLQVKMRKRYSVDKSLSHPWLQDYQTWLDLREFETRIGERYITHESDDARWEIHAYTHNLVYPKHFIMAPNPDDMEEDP
To be noted: at 0.1 µM.

In experiment [3] the target is T2, Serine/threonine-protein kinase D3 (Homo sapiens). The conditions noted are these: at 1 µM.
Experiment [4] deals with T3, cGMP-dependent protein kinase 1 (Homo sapiens) (UniProt Q13976).
T3 sequence (whole entry): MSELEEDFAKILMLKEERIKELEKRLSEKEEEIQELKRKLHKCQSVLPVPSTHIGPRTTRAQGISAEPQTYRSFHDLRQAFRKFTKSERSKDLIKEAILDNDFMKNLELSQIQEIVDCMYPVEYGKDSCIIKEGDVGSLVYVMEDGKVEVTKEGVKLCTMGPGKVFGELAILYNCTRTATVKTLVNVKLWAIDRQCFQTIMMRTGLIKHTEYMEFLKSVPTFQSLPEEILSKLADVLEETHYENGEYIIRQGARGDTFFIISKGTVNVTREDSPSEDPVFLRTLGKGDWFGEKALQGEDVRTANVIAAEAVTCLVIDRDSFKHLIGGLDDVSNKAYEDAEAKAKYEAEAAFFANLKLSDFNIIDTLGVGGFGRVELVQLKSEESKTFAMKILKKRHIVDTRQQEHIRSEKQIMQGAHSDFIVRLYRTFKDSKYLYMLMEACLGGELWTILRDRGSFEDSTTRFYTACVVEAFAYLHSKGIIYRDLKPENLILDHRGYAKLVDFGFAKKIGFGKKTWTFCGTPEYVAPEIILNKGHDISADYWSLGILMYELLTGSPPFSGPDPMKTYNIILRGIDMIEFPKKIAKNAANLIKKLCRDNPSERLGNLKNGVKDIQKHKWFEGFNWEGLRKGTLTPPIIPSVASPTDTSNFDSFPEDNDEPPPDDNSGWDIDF
The conditions noted are these: at 0.1 µM.

The target of experiment [5] is T3, cGMP-dependent protein kinase 1 (Homo sapiens). The conditions noted are these: at 1 µM.
Experiment [6] has as its target T4, cGMP-dependent protein kinase 2 (Homo sapiens) (UniProt Q13237).
T4 sequence (whole entry): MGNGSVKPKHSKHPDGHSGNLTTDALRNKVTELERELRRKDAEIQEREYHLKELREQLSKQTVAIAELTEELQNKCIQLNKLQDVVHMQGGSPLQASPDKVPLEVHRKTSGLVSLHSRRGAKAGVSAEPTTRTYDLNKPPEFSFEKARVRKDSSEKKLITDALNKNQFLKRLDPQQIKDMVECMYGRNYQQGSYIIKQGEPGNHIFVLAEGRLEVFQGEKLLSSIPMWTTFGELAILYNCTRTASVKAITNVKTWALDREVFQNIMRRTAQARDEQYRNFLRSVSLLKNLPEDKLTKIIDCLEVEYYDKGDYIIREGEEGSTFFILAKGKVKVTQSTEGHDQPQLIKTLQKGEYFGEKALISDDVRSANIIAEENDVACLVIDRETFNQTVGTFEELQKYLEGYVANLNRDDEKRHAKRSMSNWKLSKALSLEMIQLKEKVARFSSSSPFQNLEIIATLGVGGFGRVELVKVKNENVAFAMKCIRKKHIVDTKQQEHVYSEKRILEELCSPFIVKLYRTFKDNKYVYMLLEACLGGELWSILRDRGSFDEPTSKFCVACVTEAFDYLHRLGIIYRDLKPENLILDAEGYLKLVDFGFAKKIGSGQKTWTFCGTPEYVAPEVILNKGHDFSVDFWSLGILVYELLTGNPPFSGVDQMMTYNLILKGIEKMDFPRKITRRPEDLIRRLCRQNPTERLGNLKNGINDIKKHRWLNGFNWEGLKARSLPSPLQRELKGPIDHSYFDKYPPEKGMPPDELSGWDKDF
The conditions noted are these: at 0.1 µM.

Experiment [7] has as its target T4, cGMP-dependent protein kinase 2 (Homo sapiens). To be noted: at 1 µM.
The target in experiment [8] is T5, cAMP-dependent protein kinase catalytic subunit PRKX (Homo sapiens) (UniProt P51817).
T5 sequence (whole entry): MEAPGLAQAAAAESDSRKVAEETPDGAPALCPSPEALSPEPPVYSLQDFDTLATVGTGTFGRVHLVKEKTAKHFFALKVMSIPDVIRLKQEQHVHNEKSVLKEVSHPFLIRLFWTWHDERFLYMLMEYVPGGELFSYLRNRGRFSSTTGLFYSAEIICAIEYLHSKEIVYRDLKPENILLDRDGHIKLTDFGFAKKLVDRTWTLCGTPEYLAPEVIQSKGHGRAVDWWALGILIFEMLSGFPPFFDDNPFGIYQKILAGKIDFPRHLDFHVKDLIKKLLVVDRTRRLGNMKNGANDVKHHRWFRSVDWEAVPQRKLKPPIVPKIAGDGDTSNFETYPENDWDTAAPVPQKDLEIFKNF
To be noted: at 0.1 µM.

Experiment [9] concerns the target T5, cAMP-dependent protein kinase catalytic subunit PRKX (Homo sapiens). The conditions noted are these: at 1 µM.
In experiment [10] the target is Rho-associated protein kinase 1 (Homo sapiens) (UniProt Q13464). The conditions noted are these: at 0.1 µM.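 Note: values are mean percent inhibition of ROCK1.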
Chain of Rho-associated protein kinase 1 (Homo sapiens) (Q13464 2-1354 limits assumed): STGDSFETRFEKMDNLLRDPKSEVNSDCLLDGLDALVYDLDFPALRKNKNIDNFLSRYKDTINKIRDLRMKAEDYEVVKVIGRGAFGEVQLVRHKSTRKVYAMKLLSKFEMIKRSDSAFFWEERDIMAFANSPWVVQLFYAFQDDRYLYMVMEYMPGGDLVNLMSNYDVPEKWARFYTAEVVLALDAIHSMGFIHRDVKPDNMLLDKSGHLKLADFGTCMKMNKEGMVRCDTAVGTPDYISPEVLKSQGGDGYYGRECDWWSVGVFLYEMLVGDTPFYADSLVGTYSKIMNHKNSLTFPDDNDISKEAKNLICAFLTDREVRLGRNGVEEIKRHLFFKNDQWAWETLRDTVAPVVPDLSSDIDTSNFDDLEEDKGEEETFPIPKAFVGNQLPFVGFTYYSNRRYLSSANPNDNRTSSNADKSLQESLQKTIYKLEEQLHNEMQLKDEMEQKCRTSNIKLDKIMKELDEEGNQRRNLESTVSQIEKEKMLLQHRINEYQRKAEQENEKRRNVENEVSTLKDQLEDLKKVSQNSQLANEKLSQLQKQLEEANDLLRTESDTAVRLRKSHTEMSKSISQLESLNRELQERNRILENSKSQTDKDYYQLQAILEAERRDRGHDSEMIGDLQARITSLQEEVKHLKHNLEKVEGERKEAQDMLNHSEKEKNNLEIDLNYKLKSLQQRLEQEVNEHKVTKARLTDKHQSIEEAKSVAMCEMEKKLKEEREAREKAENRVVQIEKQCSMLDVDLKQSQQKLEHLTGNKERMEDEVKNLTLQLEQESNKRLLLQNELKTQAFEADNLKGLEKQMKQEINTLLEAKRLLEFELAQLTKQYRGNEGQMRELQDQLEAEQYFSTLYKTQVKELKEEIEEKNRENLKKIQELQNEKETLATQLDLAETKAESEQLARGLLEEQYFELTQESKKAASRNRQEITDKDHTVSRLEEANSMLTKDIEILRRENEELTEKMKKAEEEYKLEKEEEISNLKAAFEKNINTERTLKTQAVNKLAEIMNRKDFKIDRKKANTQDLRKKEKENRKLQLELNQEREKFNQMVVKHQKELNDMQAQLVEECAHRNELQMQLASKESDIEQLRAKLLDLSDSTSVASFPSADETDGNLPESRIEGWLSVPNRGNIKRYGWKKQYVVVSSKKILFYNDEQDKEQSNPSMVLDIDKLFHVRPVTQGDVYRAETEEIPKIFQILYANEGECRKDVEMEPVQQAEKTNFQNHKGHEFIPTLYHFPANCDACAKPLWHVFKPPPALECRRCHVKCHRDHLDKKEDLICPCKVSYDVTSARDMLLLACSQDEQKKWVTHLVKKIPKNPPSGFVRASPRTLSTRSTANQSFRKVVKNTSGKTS

In general, inhibition refers to the change of the read-out against control, counted positive when it falls. As for `CN1CCN(C(=O)c2ccc(NC(=O)Nc3ccc(N(C)c4ccnc(Nc5ccc(CS(C)(=O)=O)cc5)n4)cc3)cc2)CC1`, the inhibition in experiment [1] is 3.43%; in experiment [2] it was 1.06%; in experiment [3], 3.69%; in experiment [4], 1.76%; in [5], 3.23%; in experiment [6] it was 1.26%. Also, the inhibition in [7] worked out at 1.71%; in experiment [8], 1.71%; in experiment [9] it was 0.77%; in experiment [10] it was 2.82%.
As for `ON=C1CCc2cc(-c3nc(C4CCNCC4)[nH]c3-c3ccncc3)ccc21`, the inhibition in [1] is 9.97%; in [2], 1.39%; in experiment [3], 8.68%; in experiment [4], -0.33%; in experiment [5] it was 1.76%; in [6], 0.54%. In addition, the inhibition in experiment [7] was 2.55%; in experiment [8], -0.73%; in experiment [9] it was -2.69%; in experiment [10] it was 0.17%.
In the case of `COC(=O)c1cncc(/C=C/c2c(C)cc(O)cc2C)c1`, the inhibition in experiment [1] was found to be 4%; in [2], 4.31%; in experiment [3] it was 3.64%; in experiment [4], 3.3%; in [5], 2.75%; in experiment [6], 1.54%. Also, the inhibition in experiment [7] came to 2.4%; in experiment [8] it was 1.78%; in experiment [9] it was 3.76%; in [10], 0.77%.
`NS(=O)(=O)c1ccc(NC=C2C(=O)Nc3ccc4ncsc4c32)cc1`: the inhibition in experiment [1] was 79%; in [2] it was 19.4%; in experiment [3], 76.3%; in experiment [4], 6.31%; in experiment [5], 28.6%; in experiment [6] it was 18.4%. Besides, the inhibition in experiment [7] is 61.7%; in experiment [8], 2.2%; in experiment [9], 12.2%; in experiment [10] it was 15.5%.
For the molecule `NC(=O)c1cccc(Nc2nccc(Nc3cccc(F)c3)n2)c1`, the inhibition in experiment [1] was 0.2%; in [2], 0.7%; in experiment [3], 1.01%; in experiment [4] it was 0.12%; in experiment [5], -0.32%; in experiment [6], 0.77%. Moreover, the inhibition in [7] turned out to be 0.47%; in [8] it was 1.19%; in [9], 0.35%; in experiment [10] it was 0.28%.
Take `CN(C)C(=O)O[C@H]1CN[C@H](C#Cc2cc3ncnc(Nc4ccc(OCc5cccc(F)c5)c(Cl)c4)c3s2)C1`: the inhibition was 1.92% in experiment [1]; 2.56% in experiment [2]; 2.75% in experiment [3]; 2.24% in experiment [4]; 6.88% in [5]; -0.06% in [6]. The inhibition in experiment [7] came out at 5.82%; in [8] it was 1.35%; in [9], 3.67%; in experiment [10] it was 1.82%.
For the molecule `Nc1nccc(-c2c(-c3ccc(F)cc3)nn3cc(C(F)(F)F)ccc23)n1`, the inhibition in [1] is 3.04%; in experiment [2], 0.99%; in experiment [3] it was 3.75%; in [4], -0.61%; in experiment [5], -0.49%; in [6] it was -0.17%. The inhibition in experiment [7] is -0.08%; in experiment [8] it was 0.72%; in [9], -0.61%; in experiment [10], -0.4%.
Turning to `CC(C)c1ccc2c(c1)NC(=O)/C2=N/Nc1ccc(S(N)(=O)=O)cc1`, the inhibition in [1] is -0.41%; in experiment [2] it was -0.27%; in experiment [3], -0.32%; in experiment [4], -1.53%; in experiment [5], 1.06%; in experiment [6], -0.39%. Besides, the inhibition in [7] was -0.18%; in experiment [8] it was 0.2%; in experiment [9], -0.32%; in experiment [10], -1.01%.
